Screening data (PubChem BioAssay)
In the library only some 19% were active in any assay of this set; here they are far more common.
TDP1 inh – blocks human tyrosyl-DNA phosphodiesterase 1; recombinant TDP1, AlphaScreen DNA substrate cleavage; Potency, µM (doses to about 130 µM), without a hit: top-dose activity change, negative = inhibition, usual class: inhibitors; 350,000 compounds, 0.28% hits; AID 485290; note: potency is the fitted concentration of half-maximal effect; nearly all actives have a fitted effect of over 40% in size
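Enzyme-compound mixtures sat 15 min at room temperature, followed by a 5 min reaction with 15 nM final substrate and 10 min with AlphaScreen beads. Recombinant human Tdp1 was used at 1 nM final.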
ELG1 repair inh – blocks ELG1-dependent DNA repair in HEK293T cells; HEK293T ELG1-luciferase reporter, luminescence, 16 h; DNA damage induced by 5-fluorouridine; Potency, µM (highest dose often 46.1 µM), without a hit: top-dose activity change, negative = inhibition, most hits filed as inhibitors; 330,000 compounds, 2.3% hits; AID 504467; note: potency is the fitted concentration of half-maximal effect; nearly all actives have a fitted effect of over 55% in size
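DMSO vehicle served as the neutral condition. Each well held 2,000 cells given 5-fluorouridine plus compound; after 16 hr at 37 °C/5% CO2, ONE-Glo was added and luciferase measured 30 min later.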
TDP1 cell noCPT – qHTS for Inhibitors of human tyrosyl-DNA phosphodiesterase 1 (TDP1): qHTS in cells in absence of CPT. DT40 Tdp1-/- hTDP1 cells, no CPT, ATP luminescence, 48 h. Potency, µM (titrated, usually from 46.2 µM), without a hit: at the top dose activity change, negative = growth inhibition, usual class: inhibitors. 420,000 compounds, 15% hits; note: potency is the fitted concentration of half-maximal effect; nearly all actives have a fitted effect of over 55% in size
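No-CPT arm: Tdp1-/-;hTDP1 DT40 cells (400/well) plus compounds, incubated ≥48 hr at 37 °C. Readout CellTiter-Glo luminescence.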
IL1B secr inh – inflammasome signaling inhibition, IL-1 beta readout; THP-1 LPS/ATP IL-1B secretion, AlphaLISA, 16 h; hits give low values; activity change, % at 57.5 µM; 360,000 compounds, 4.7% hits; AID 743279; in the data active = activity change below about -50%; inconclusive = mostly about -30% to -49%
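Secreted IL-1B measured by AlphaLISA bead assay after 16 h compound exposure of THP-1 cells; compounds (final up to 57.5 uM) added 1 h before LPS (250 ng/mL) and ATP (1.25 mM) stimulation; lower signal means less secretion.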
Giardia killer – kills Giardia lamblia. Giardia lamblia trophozoite viability. activity change, % at 7.66 µM, hits read low. 340,000 compounds, 0.15% hits. AID 540267; in the data active = activity change below about -80%; inconclusive = between about -30% and that limit;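 note: parasites exposed to compound for two days anaerobically before the ATP read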
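Viability, read as ATP luminescence: trophozoites at 100 cells/well, compound added, 48 hrs anaerobic at 37 deg C, then 15-30 min room-temperature development before reading.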
DT40 TDP1 CPT – DT40-hTDP1 cell growth loss with CPT; chicken DT40 Tdp1-/-;hTDP1 cells + 20 nM CPT, ATP luminescence, 48 h; Potency, µM (highest dose often 46.2 µM), without a hit: at the highest dose activity change, negative = growth inhibition, actives largely listed as inhibitors; 420,000 compounds, 12% hits; AID 686979; note: potency is the fitted concentration of half-maximal effect; nearly all actives have a fitted effect of over 55% in size
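Chicken DT40 Tdp1-/- cells stably complemented with human TDP1 were seeded at 400 cells/well in medium containing 20 nM camptothecin, exposed to pin-transferred compounds, and grown at 37 °C for at least 48 hr. Viability was read as ATP luminescence.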
* marks the source's active call; other numbers are inactive results. Unless noted, calls come from the whole dose curve; as a rule, active = well fitted curve in the direction sought with a large enough effect; inconclusive = small, poorly fitted or top-dose-only effect, or another doubt; inactive = no such curve, though single readings can be large; an effect the other way counts as inactive or inconclusive. % is set by controls: 0 for no effect and ±100 for the full control effect.

For CCc1cc2ccc(C)cc2nc1SCC(=O)NC1CCCC1 the results were ELG1 repair inh 10%, TDP1 cell noCPT -2%, IL1B secr inh -21, Giardia killer 19 and DT40 TDP1 CPT -2%.
Screening CCCCOc1ccc(C(=O)NCC(=O)NCCOc2ccccc2)cc1 returned ELG1 repair inh inconclusive, TDP1 cell noCPT -25%, IL1B secr inh 2, Giardia killer -10 and DT40 TDP1 CPT 1%.
For Clc1ccc2[nH]c3c(N4CCC5(CC4)OCCO5)ncnc3c2c1 the results were TDP1 inh 7%, ELG1 repair inh inconclusive, TDP1 cell noCPT 18µM*, IL1B secr inh inconclusive, Giardia killer -5 and DT40 TDP1 CPT 23µM*.
COc1ccc(C(C)=O)cc1CSc1nnc(Nc2c(C)cccc2C)s1 was read as TDP1 inh 6%, ELG1 repair inh -16%, TDP1 cell noCPT inconclusive, IL1B secr inh -28, Giardia killer 2 and DT40 TDP1 CPT 21µM*.
Screening OC(c1ccccc1)C(NCCNCc1ccccc1)c1ccccc1 (stereo not given) returned TDP1 cell noCPT inconclusive, IL1B secr inh -8, Giardia killer 8 and DT40 TDP1 CPT inconclusive.
Screening COc1ccc(/C=C(\C#N)C(=O)OCC(=O)Nc2ccc(-c3nc4ccc(C)cc4s3)cc2)cc1 returned TDP1 inh -4%, ELG1 repair inh inconclusive, TDP1 cell noCPT -4%, IL1B secr inh -25, Giardia killer -12 and DT40 TDP1 CPT inconclusive.
CCOC(=O)CN1N=C(/C=C/c2ccc(C(C)C)cc2)CCC1=O was read as TDP1 inh -2%, ELG1 repair inh inconclusive, TDP1 cell noCPT inconclusive, IL1B secr inh -56*, Giardia killer -3 and DT40 TDP1 CPT inconclusive.
Screening O=C(O)c1ccccc1Cc1ccc2c(c1)CCCC2 returned TDP1 cell noCPT -8%, IL1B secr inh 17, Giardia killer -12 and DT40 TDP1 CPT 6%.
Screening CC(C)C(c1nnnn1CCc1ccccc1)N1CCOCC1 (stereo not given) returned TDP1 inh -6%, ELG1 repair inh 0%, TDP1 cell noCPT -1%, IL1B secr inh 7, Giardia killer -10 and DT40 TDP1 CPT 8%.
Screening COc1ccc(C2CC2/C(=N/O)c2ccccc2)cc1 (stereo not given) returned TDP1 inh 6%, ELG1 repair inh inconclusive, TDP1 cell noCPT 18µM*, IL1B secr inh inconclusive, Giardia killer -20 and DT40 TDP1 CPT 23µM*.
Screening O=C(CSc1nc2c(oc3ccccc32)c(=O)n1-c1ccccc1)Nc1ccc(F)c(Cl)c1 returned TDP1 inh -1%, TDP1 cell noCPT 13µM* and DT40 TDP1 CPT inconclusive.
